Nrf2 block – blocks Nrf2 signaling. A549 ARE-Fluc reporter, luciferase luminescence, 18-24 h. Potency, µM (highest dose often 46 µM), without a hit: at the highest dose activity change, negative = inhibition, most hits filed as inhibitors. 360,000 compounds, 2.1% hits. AID 504444; further: on the % scale 0 is the no-effect control and ±100 the full control effect; nearly all actives have a fitted effect of over 60% in size
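A549 ARE_Fluc cells (5000/well, 5% FBS OPTI-MEM) pre-incubated 2 h, then treated with compounds 18-24 h at 37C/5% CO2 in concentration-response. CellTiter-Fluor viability read first; BugLite luciferase luminescence after 15 min at room temperature gives Nrf2 activity.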
TGFb SMAD3 inh – inhibitors of TGF-b signaling; 410,000 compounds, 1.2% hits; HepG2 CAGA-GFP TGF-b/SMAD3 reporter, GFP fluorescence, 18 h; TGF-beta stimulated, 500 pg/mL final; Potency, µM (series often up to 46.1 µM), for inactives: top-dose activity, negative = inhibition, actives largely listed as inhibitors; further: on the % scale 0 is the no-effect control and ±100 the full control effect; nearly all actives have a fitted effect of over 65% in size
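Using HEPG2 CAGA-GFP reporter cells at 1000 cells/well, we pinned test compounds, stimulated with recombinant TGF-beta (500 pg/mL final) and measured total well GFP after 18 h.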
ATXN viability – cell viability loss in ATXN counter-screen. S2 cells (HEK-293 line with an ATXN2-luciferase reporter) viability, CellTiter-Fluor protease fluorescence, 24 h. Potency, µM (doses to about 56.7 µM), actives largely listed as cytotoxic. 400,000 compounds, 0.49% hits. AID 651635; further: nearly all actives have a fitted effect of over 40% in size
ATXN2 expr inh – reduces ATXN2 reporter expression in HEK-293 cells. HEK-293 ATXN2-luciferase reporter, luminescence, 24 h. AID 1745845. Potency, µM (series often up to 57 µM), inactives show at the top dose activity change, negative = inhibition, most hits filed as inhibitors. 360,000 compounds, 0.72% hits; further: on the % scale 0 is the no-effect control and ±100 the full control effect; nearly all actives have a fitted effect of over 55% in size
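qHTS (up to 57 uM final) was run with 24 h compound exposure of reporter cells at 37 °C. Each well was multiplexed: SteadyGlo luminescence measured ATXN2-luciferase expression after a fluorogenic Gly-Phe-AFC viability readout (25 uM final).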
A549 tox – counter-screen for Nrf2 inhibitors: cytotoxicity in A549 cells; AID 504648; Potency, µM (series often up to 46 µM), for inactives: top-dose activity change, negative = cytotoxicity, usual class: inhibitors; A549 ARE-Fluc cells, CellTiter-Fluor viability, 18-24 h; 390,000 compounds, 0.16% hits; further: on the % scale 0 is the no-effect control and ±100 the full control effect
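A549 ARE_Fluc cells in 5% FBS OPTI-MEM were exposed to compounds in concentration-response for 18-24 h at 37 deg C. Viability was read by CellTiter-Fluor fluorescence (Ex 405/Em 525) after 30 min, before the luciferase read.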
HepG2 tox-1 – counter-screen for TGF-b inhibitors: cytotoxicity in HepG2 cells; AID 588856; 410,000 compounds, 0.76% hits; Potency, µM (titrated, usually from 46.1 µM), without a hit: at the highest dose activity change, negative = cytotoxicity, hits mostly cytotoxic; HepG2 CAGA-GFP viability, ATP luminescence, 18 h
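HepG2 CAGA-GFP cells (1000/well, DMEM with 1% FBS) received compound, then TGF-beta at 500 pg/mL final, and were incubated 18 hours at 37 degrees C. Viability was read by CellTiter-Glo luminescence. Media-only wells were set as complete cell-killing and DMSO as no toxicity.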
TGFb CAGA inh – TGF-b pathway inhibition, cherry-pick retest; HepG2 CAGA-GFP TGF-b reporter, GFP fluorescence, 18 h; cells stimulated with TGF-beta, 500 pg/mL; shares compounds with TGFb SMAD3 inh; Potency, µM (top dose mostly 46.1 µM), for inactives: at the highest dose activity, negative = inhibition, usual class: inhibitors; 1,600 compounds, 63% hits; further: on the % scale 0 is the no-effect control and ±100 the full control effect; nearly all actives have a fitted effect of over 65% in size
HepG2 tox-2 – counter-screen for TGF-b inhibitors: cytotoxicity in HepG2 cells | 1,600 compounds, 27% hits | HepG2 CAGA-GFP viability, ATP luminescence, 18 h; cells stimulated with TGF-beta, 500 pg/mL | AID 720535 | Potency, µM (doses to about 46.1 µM), for inactives: top-dose activity, negative = cytotoxicity, hits mostly inhibitors | shares compounds with TGFb SMAD3 inh; further: on the % scale 0 is the no-effect control and ±100 the full control effect; nearly all actives have a fitted effect of over 70% in size
TGFb CCL64 inh – blocks TGF-b signaling in CCL64 reporter cells | 1,600 compounds, 41% hits | CCL64 CAGA-GFP reporter, TGF-b stimulated, GFP fluorescence, 18 h | shares compounds with TGFb SMAD3 inh | Potency, µM (titrated, usually from 46.1 µM), inactives show at the highest dose activity, negative = inhibition, hits mostly inhibitors; further: nearly all actives have a fitted effect of over 65% in size
TGFb COP inh – validation of TGF-b inhibitors in HepG2 COP promoter reporter; shares compounds with TGFb SMAD3 inh; HepG2 COP-GFP TGF-b reporter, GFP fluorescence, 18 h; cells stimulated by added recombinant TGF-beta; Potency, µM (doses to about 46.1 µM), for the others: at the highest dose activity, negative = inhibition, hits mostly inhibitors; 1,600 compounds, 3% hits; further: nearly all actives have a fitted effect of over 70% in size
An asterisk follows results filed as active; i = inactive; ? = inconclusive; nt = no result given; [ ] = dose if it differs, or a comment. Only some compounds are listed: those with a hit (about 3.8% of all), similar ones and a draw of the others. The call rests on the fitted dose curve; in most records, active means well fitted curve in the direction sought with a large enough effect; inconclusive means small, poorly fitted or top-dose-only effect, or another doubt; inactive means no such curve, though single readings can be large; an effect the other way counts as inactive or inconclusive. Potency means the concentration at half of the fitted maximal effect.

SMILES	Nrf2 block	TGFb SMAD3 inh	ATXN viability	ATXN2 expr inh	A549 tox	HepG2 tox-1	TGFb CAGA inh	HepG2 tox-2	TGFb CCL64 inh	TGFb COP inh
CCn1c2ccccc2c2cc(/C=N/NC(=O)c3ccccc3C)ccc21	13.5%	3.98µM*	i	?	-11.4%	-12.4%	8.2µM*	4.11µM*	?	17.7%
C/C(=N\NC(=O)c1cccc2ccccc12)c1cccnc1	0.4%	-7.9%	i	1.0%	-3.2%	-6.2%	nt	nt	nt	nt
CCCc1ccc(C(C)NC(=S)NCc2ccc(F)cc2)cc1 (centres undefined)	?	?	i	-39.2%	0.2%	-10.8%	nt	nt	nt	nt
COc1cc(/C=C(/C(=O)c2cccs2)c2nc3ccccc3[nH]2)ccc1O	?	15.8µM*	?	?	?	-21.5%	7.31µM*	13µM*	13µM*	71.3%
COc1ccc(CN2CCN(C(=O)c3ccc(S(=O)(=O)N4CCCCCC4)cc3)CC2)cc1	?	-6.1%	i	-34.4%	-3.4%	10.9%	nt	nt	nt	nt
CC(=O)Nc1ccc(SC[C@H](Cc2ccccc2)N2CC[C@@H](C(C)(C)C)CCC2=O)cc1	?	10µM*	31.6µM*	?	-12.8%	-10.4%	25.9µM*	?	?	59.6%
CCC1=Nc2cc(C(=O)NCC3CCCO3)ccc2Sc2ccc(Br)cc21 (centres undefined)	?	11.2µM*	?	nt	1.9%	-15.9%	18.4µM*	-1.5%	?	4.4%
CCN(C[C@H]1N[C@@](Cc2ccccc2)(C(=O)OC)[C@H]2C(=O)N(Cc3ccccc3)C(=O)[C@@H]12)C(=O)Nc1ccc(Cl)cc1	?	12.6µM*	?	-15.6%	-19.7%	-17.3%	7.31µM*	-28.4%	11.6µM*	25.4%
O=C(N/N=C/c1ccc(-n2ccnc2)cc1)c1cccs1	?	-13.6%	i	27.0%	0.9%	6.8%	nt	nt	nt	nt
CN(C)c1ccc(CC(=O)N2CCCCC2c2cc(C(=O)Nc3cccc(C#N)c3)no2)cc1 (centres undefined)	nt	-12.4%	i	-23.2%	nt	-32.6%	nt	nt	nt	nt
COc1ccc(CC(=O)Nc2oc(-c3ccccc3)c(-c3ccccc3)c2C#N)cc1OC	?	?	i	-12.2%	-5.5%	-23.4%	nt	nt	nt	nt
Cc1cc(C)nc(-n2nc(C)cc2NC(=O)CN2CCC(C)CC2)n1	3.7%	15.8µM*	i	-3.9%	3.5%	-18.3%	?	-16.6%	-11.7%	-20.5%
COc1ccccc1C=C1SC(=S)NC1=O	-2.4%	10.3%	i	18.7%	-16.7%	-25.7%	nt	nt	nt	nt
COc1ccc(N2CCc3c(C)nc4c(OC)cccc4c32)cc1	14.0%	11.2µM*	?	-19.1%[11.3 µM]	-16.8%	-12.7%	14.6µM*	?	25.9µM*	16.5%
O=C(Nc1nc(-c2ccccn2)cs1)c1ccc([N+](=O)[O-])o1	4.9%	8.91µM*	?	?	-6.0%	-58.0%	14.6µM*	16.4µM*	?	17.2%

Bioassay records: PubChem BioAssay, National Center for Advancing Translational Sciences (NCATS)
